Data on eight compounds can be found in PubChem BioAssay (Tox21).

Experiment [1] is described as follows: qHTS assay to identify small molecule agonists of the hypoxia (HIF-1) signaling pathway - cell viability counter screen (AID 1224844; calls by dose curve; note: nearly all actives have a fitted effect of over 50% in size; note: potency is the fitted concentration of half-maximal effect). Put shortly:
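Tox21 10K compounds were added to HRE-bla ME-180 cells (0.5% dialyzed FBS) and incubated 17 hrs at 37C; ATP-based CellTiter-Glo luminescence then reported cell viability in the same wells.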

Experiment [2] can be described thus: qHTS assay to identify small molecule agonists of H2AX - cell viability counter screen (AID 1224847; calls by dose curve; note: nearly all actives have a fitted effect of over 30% in size; note: potency is the fitted concentration of half-maximal effect). Put shortly: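 Cytotoxicity counter screen in wild-type CHO-K1 cells: a 3 hr compound treatment at 37C across 15 concentrations, followed by CellTiter-Glo luminescence to gauge viable cells.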
Background: In qHTS, concentration-response curves come from the screen itself.

Experiment [3] in a line: A CellTox Green Cytotoxicity Assay to monitor cytotoxicity in HEK293 cells - 0 hour (AID 1224869). Note: nearly all actives have a fitted effect of over 50% in size. Put shortly: (§1)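 Cytotoxicity was tracked continuously in HEK293 cells by a DNA-binding dye excluded from viable cells. Compounds were transferred in DMSO 5 h after seeding; fluorescence was recorded at intervals up to 40 h.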
Experiment [4] can be described thus: qHTS RealTime-Glo MT Cell Viability Assay in HepG2 cells - 40 hour (AID 1224870). Note: nearly all actives have a fitted effect of over 50% in size. Note: potency is the fitted concentration of half-maximal effect. A digest of the protocol:
(§2)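 HepG2 cells mixed with RealTime-Glo MT reagents (NanoLuc plus cell-permeant prosubstrate) were seeded at 600 cells/well, incubated 5 h at 37 C/5% CO2, then pinned with compounds in DMSO; nonlytic luminescence tracked viability during 40 h treatment.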

The nature of experiment [5]: A CellTox Green Cytotoxicity Assay to monitor cytotoxicity in HEK293 cells - 40 hour (AID 1224871). Note: nearly all actives have a fitted effect of over 45% in size. Note: potency is the fitted concentration of half-maximal effect. A digest of the protocol:
as §1

Experiment [6] can be described thus: qHTS RealTime-Glo MT Cell Viability Assay in HEK293 cells - 16 hour (AID 1224872). Note: nearly all actives have a fitted effect of over 50% in size. Note: potency is the fitted concentration of half-maximal effect. A digest of the protocol:
(§3)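 Viability tracked continuously by luminescence as live cells reduce a prosubstrate for NanoLuc; HEK293 cells preincubated 5 h, compound-treated at 37 C, and read at 0, 8, 16, 24, 32 and 40 h.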

A short description of experiment [7]: qHTS RealTime-Glo MT Cell Viability Assay in HepG2 cells - 8 hour (AID 1224873). Note: nearly all actives have a fitted effect of over 55% in size. Note: potency is the fitted concentration of half-maximal effect. Put shortly: as §2
The nature of experiment [8]: A CellTox Green Cytotoxicity Assay to monitor cytotoxicity in HEK293 cells - 24 hour (AID 1224875). Note: nearly all actives have a fitted effect of over 45% in size. Note: potency is the fitted concentration of half-maximal effect. A digest of the protocol: as §1
Experiment [9] is described as follows: A CellTox Green Cytotoxicity Assay to monitor cytotoxicity in HepG2 cells - 16 hour (AID 1224876). Note: nearly all actives have a fitted effect of over 45% in size. Note: potency is the fitted concentration of half-maximal effect. Put shortly:
(§4)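 Real-time, homogeneous cytotoxicity readout: dead-cell DNA staining by CellTox Green in HepG2 monolayers, fluorescence measured at timed intervals up to 40 h of continuous compound exposure.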

A short description of experiment [10]: A CellTox Green Cytotoxicity Assay to monitor cytotoxicity in HepG2 cells - 24 hour (AID 1224878). Note: nearly all actives have a fitted effect of over 45% in size. Note: potency is the fitted concentration of half-maximal effect. Put shortly: as §4
The nature of experiment [11]: A CellTox Green Cytotoxicity Assay to monitor cytotoxicity in HepG2 cells - 40 hour (AID 1224879). Note: nearly all actives have a fitted effect of over 40% in size. Note: potency is the fitted concentration of half-maximal effect. A digest of the protocol: as §4
The nature of experiment [12]: qHTS RealTime-Glo MT Cell Viability Assay in HEK293 cells - 0 hour (AID 1224880). Note: nearly all actives have a fitted effect of over 45% in size. Note: potency is the fitted concentration of half-maximal effect. Put shortly:
(§5)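 Nonlytic bioluminescent viability monitoring. HEK293 at 600 cells/well with reagent; 5 h settle; compound transfer by pintool; plates held at 37 C and read at set time points.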

A short description of experiment [13]: qHTS assay to identify small molecule agonists of the estrogen related receptor (ERR) signaling pathway from Tox21 library (AID 1224849; calls by dose curve; note: nearly all actives have a fitted effect of over 15% in size). The note with it: ERR reporter cell line, ONE-Glo luciferase, 18 h; at 92.4 µM (top of the series) unless noted. Put shortly:
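Agonist signal is luciferase luminescence from an ERR reporter cell line treated 18 h at 37 C with DMSO-dissolved compounds, read 30 min after ONE-Glo addition at room temperature.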

A short description of experiment [14]: qHTS RealTime-Glo MT Cell Viability Assay in HepG2 cells - 24 hour (AID 1224867). Note: nearly all actives have a fitted effect of over 50% in size. Note: potency is the fitted concentration of half-maximal effect. Put shortly:
(§6)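 Viability was tracked continuously by NanoLuc luminescence from prosubstrate reduced by living HepG2 cells, at successive time points over 40 h of compound exposure. Cells with reagent were preincubated 5 h at 37 °C before compound addition.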

A short description of experiment [15]: qHTS RealTime-Glo MT Cell Viability Assay in HEK293 cells - 32 hour (AID 1224868). Note: nearly all actives have a fitted effect of over 50% in size. Note: potency is the fitted concentration of half-maximal effect. Put shortly:
as §3

Experiment [16] is described as follows: qHTS RealTime-Glo MT Cell Viability Assay in HEK293 cells - 40 hour (AID 1224874). Note: nearly all actives have a fitted effect of over 50% in size. Note: potency is the fitted concentration of half-maximal effect. The note with it: RealTime-Glo luminescence; max response: active compounds read low. A digest of the protocol:
as §5

A short description of experiment [17]: qHTS RealTime-Glo MT Cell Viability Assay in HepG2 cells - 32 hour (AID 1224877). Note: nearly all actives have a fitted effect of over 55% in size. Note: potency is the fitted concentration of half-maximal effect. Put shortly: as §6
Experiment [18] can be described thus: qHTS assay to identify small molecule agonists of H2AX (AID 1224845; active = well fitted activation curve with a large enough effect in the signal ratio in the repeat runs, not every such curve was filed as active; the % refers to the signal ratio). A digest of the protocol:
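Wild-type CHO-K1 cells plated overnight, then exposed 3 hr at 37C to compounds at 15 concentrations (0.76% DMSO). Lysed, then HTRF anti-pH2AX(S139)-cryptate/anti-H2AX-d2 detection after 24 hr at room temperature; emissions 665 and 620 nm.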

Experiment [19] is described as follows: qHTS assay to identify small molecule agonists of the hypoxia (HIF-1) signaling pathway (AID 1224846; active = well fitted activation curve with a large enough effect in the signal ratio in the repeat runs, not every such curve was filed as active; the % refers to the signal ratio). A digest of the protocol:
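Steps: seed ME-180 HRE-bla cells (2,000/well, 0.5% dialyzed FBS); incubate 5 hrs at 37C; pin-transfer compounds or DMSO; incubate 17 hrs; add LiveBLAzer B/G substrate CCF4-AM; measure reporter activation by FRET.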

A number with no mark means an inactive call. Records with an inconclusive call do not appear. Calls of active or inactive are those of the source. Unless noted, calls come from the whole dose curve; as a rule, active = well fitted curve in the direction sought with a large enough effect in the repeat runs; inconclusive = weak or mixed curves; inactive = no such curve, though single readings can be large; an effect the other way counts as inactive or inconclusive.
% is set by controls: 0 for no effect and ±100 for the full control effect.

`C1=CCC=C1`: the Potency result in [1], in experiment [2], in experiment [3], in experiment [4], in experiment [5] and in experiment [6] was “inactive” in each case. Further, the Potency entry in experiment [7], in [8], in experiment [9], in experiment [10], in [11] and in [12] was “inactive” each time.

On to `[C-]1=CC=CC1.[Cl][Zr+2][Cl].c1cc[cH-]c1`, for which the Potency entry in experiment [1], in experiment [2], in [3], in experiment [4], in experiment [5] and in [6] was “inactive” in each case. The Potency entry in [7], in experiment [9], in experiment [10], in [11] and in [12] was “inactive” in each case.

For the compound `c1ccc(Nc2ccc(Nc3ccccc3)cc2)cc1`, the Potency result in experiment [1], in experiment [14], in experiment [4], in experiment [9], in experiment [17] and in experiment [10] was “inactive” each time. The Potency entry in [11] is “inactive”. Further, in experiment [13], the activity change, positive = activation was -22.9%. Moreover, the Potency in experiment [15] was 21.8 µM (active); in experiment [6], 19.4 µM (active); in experiment [16] it was 19.4 µM (active).

Consider `Clc1ccc(C(Cl)(Cl)Cl)cc1Cl`, for which the Potency in experiment [1] is 24 µM (active); in experiment [15], 33.9 µM (active); in [5], 33.9 µM (active); in [6], 33.9 µM (active); in [16], 33.9 µM (active); in experiment [8], 33.9 µM (active). Besides, the Potency in experiment [9], in experiment [10] and in experiment [11] was 47.9 µM (active) throughout. Also, the Potency entry in experiment [2], in [3] and in experiment [12] was “inactive” in each case.

Take `N#CC(C#N)=NNc1cccc(Cl)c1`: the Potency in [1] is 3.09 µM (active); in [14] it was 19.5 µM (active); in experiment [15], 4.9 µM (active); in experiment [4], 19.5 µM (active); in experiment [5], 49 µM (active); in experiment [16], 5.49 µM (active). For the same compound, the Potency in [17] was 21.9 µM (active); in experiment [10], 24.5 µM (active); in experiment [11], 12.3 µM (active); in experiment [12], 38.9 µM (active). Further, the activity change, positive = activation in experiment [13] was -57.7%. The Potency result in experiment [3] and in experiment [7] was “inactive” throughout.

As for `O=[N+]([O-])c1cc(C(F)(F)F)c(Cl)c([N+](=O)[O-])c1Nc1ncc(C(F)(F)F)cc1Cl`, the Potency is 6.92 µM (active) in experiment [1]; 50.5 µM (active) in experiment [2]; 21.9 µM (active) in [14]; 1.74 µM (active) in experiment [15]; 11 µM (active) in [4]; 24.5 µM (active) in experiment [5]. Moreover, the Potency was 2.75 µM (active) in [6]; 24.5 µM (active) in experiment [7]; 1.55 µM (active) in [16]; 38.9 µM (active) in experiment [8]; 43.6 µM (active) in experiment [9]; 12.3 µM (active) in experiment [10]. Moreover, the Potency in experiment [11] is 3.89 µM (active). For the same compound, in experiment [12], the Potency entry is “inactive”.

For the compound `Oc1cccc(Cl)c1Cl`, the Potency result in [18], in [19], in [2], in experiment [14], in experiment [4] and in experiment [5] was “inactive” in each case. In addition, the Potency entry in experiment [7], in [8], in experiment [9], in [17], in experiment [10] and in experiment [11] was “inactive” throughout. In addition, the Potency entry in experiment [12] was “inactive”. The activity change, positive = activation in experiment [13] is -30.2%.

With `CC(Cc1ccc(OCC(=O)O)cc1)NCC(O)c1csc(C(F)(F)F)n1` (centres undefined), the Potency entry in [18], in experiment [19], in [2], in experiment [14], in experiment [15] and in experiment [3] was “inactive” each time. Besides, the Potency entry in experiment [4], in [5], in experiment [6], in [7], in experiment [9] and in experiment [17] was “inactive” each time. In addition, the Potency result in [10], in experiment [11] and in [12] was “inactive” throughout. The activity change, positive = activation in experiment [13] is 13.9%. Moreover, the max response in [16] is -5.31%.
